# Structures can show the parent of a compound that is named as a salt.
# Test system: Danio rerio larvae (5 dpf)
# Assay: difference in activity during first hour vs DMSO (percentage points); higher = more activity than DMSO
# Conditions: 10 µM; exposure time 6 h
# Procedure, shortened: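 Library compounds were tested at 10 µM final in 100 µL egg water on wild-type 5 dpf zebrafish larvae in 96-well plates for 6 h, with 48 larvae per compound. After 3 h, plates at 28.5 ℃ were imaged every 6 s during a 3-h run of moving lines and 100 ms, 400Hz tones. Behaviours were quantified by Z-LaP Tracker and reported as the compound mean less the vehicle control mean, in percentage points.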
row,Structure (SMILES),difference in activity during first hour
1,COc1nc(N)nc2c1ncn2[C@@H]1O[C@H](CO)[C@@H](O)[C@@H]1O [Nelarabine],-4.45
2,CC[C@]1(O)C[C@@H]2CN(CCc3c([nH]c4ccccc34)[C@@](C(=O)OC)(c3cc4c(cc3OC)N(C)[C@H]3[C@@](O)(C(=O)OC)[C@H](OC(C)=O)[C@]5(CC)C=CCN6CC[C@]43[C@@H]65)C2)C1 [Vinblastine (sulfate)],-6.36
3,CN1CCC(=C2c3ccccc3CCn3c(C=O)cnc32)CC1 [Alcaftadine],20.6
4,Cc1nnc(C(C)C)n1C1C[C@H]2CC[C@@H](C1)N2CC[C@H](NC(=O)C1CCC(F)(F)CC1)c1ccccc1 (stereo in doubt) [Maraviroc],5.94
5,C[C@]12C=CC(=O)N[C@@H]1CC[C@@H]1[C@@H]2CC[C@]2(C)[C@@H](C(=O)Nc3cc(C(F)(F)F)ccc3C(F)(F)F)CC[C@@H]12 [Dutasteride],22.4
6,CCC(=O)O[C@]1(C(=O)SCF)[C@H](C)C[C@H]2[C@@H]3C[C@H](F)C4=CC(=O)C=C[C@]4(C)[C@@]3(F)[C@@H](O)C[C@@]21C [Fluticasone Propionate],11.5
7,Nc1ccn([C@@H]2O[C@H](CO)[C@@H](O)C2(F)F)c(=O)n1 [Gemcitabine],-2.75
8,CN(C)CCOC(c1ccccc1)c1ccccc1 [Diphenhydramine (hydrochloride)],-10.6
9,CO[C@H]1/C=C/O[C@@]2(C)Oc3c(C)c(O)c4c(O)c(c(/C=N/N5CCN(C)CC5)c(O)c4c3C2=O)NC(=O)/C(C)=C\C=C\[C@H](C)[C@H](O)[C@@H](C)[C@@H](O)[C@@H](C)[C@H](OC(C)=O)[C@@H]1C [Rifampicin],8.79
10,S=c1nc[nH]c2nc[nH]c12 [6-Mercaptopurine (hydrate)],-5.06
11,OC(c1cc(C(F)(F)F)nc2c(C(F)(F)F)cccc12)C1CCCCN1 (stereo not drawn) [Mefloquine (hydrochloride)],-1.02
12,Nc1nc2c(c(=O)[nH]1)N(C=O)C(CNc1ccc(C(=O)NC(CCC(=O)O)C(=O)O)cc1)CN2 (racemic) [DL-Folinic Acid (calcium salt)],8.84
13,CCOC(=O)c1ccc(C#Cc2ccc3c(c2)C(C)(C)CCS3)nc1 [Tazarotene],54.2
14,Nc1nc2c(ncn2COCCO)c(=O)[nH]1 [Acyclovir],-4.23
15,Cc1cc(/C=C/C#N)cc(C)c1Nc1ccnc(Nc2ccc(C#N)cc2)n1 [Rilpivirine],-18.2
16,NCC[C@H](O)C(=O)N[C@@H]1C[C@H](N)[C@@H](O[C@H]2O[C@H](CN)[C@@H](O)[C@H](O)[C@H]2O)[C@H](O)[C@H]1O[C@H]1O[C@H](CO)[C@@H](O)[C@H](N)[C@H]1O [Amikacin],10.9
17,C[C@H](Cc1cc2c(c(C(N)=O)c1)N(CCCO)CC2)NCCOc1ccccc1OCC(F)(F)F [Silodosin],3.31
18,O=C(c1ccc(F)c(F)c1Nc1ccc(I)cc1F)N1CC(O)([C@@H]2CCCCN2)C1 [Cobimetinib],0.0371
19,C[N+](C)(C)CC=O [Betaine Aldehyde (chloride)],10.1
20,CCN(CC)CCNC(=O)c1c(C)[nH]c(/C=C2\C(=O)Nc3ccc(F)cc32)c1C [Sunitinib (malate)],-4
21,COc1ccc2c3c1O[C@H]1C[C@@H](O)C=C[C@@]31CCN(C)C2 [Galantamine],15.8
22,Cc1ccc(O)c([C@H](CCN(C(C)C)C(C)C)c2ccccc2)c1 [Tolterodine (tartrate)],-20.3
23,COC(=O)C1=C(C)NC(C)=C(C(=O)OC(C)C)C1c1cccc2nonc12 (stereo not drawn) [Isradipine],-0.814
24,CC=CC(=O)N(CC)c1ccccc1C [Crotamiton],-3.58
25,CN(C)[C@@H]1C(O)=C(C(N)=O)C(=O)[C@@]2(O)C(O)=C3C(=O)c4c(O)cccc4[C@@](C)(O)[C@H]3C[C@@H]12 [Tetracycline (hydrochloride)],2.06
26,O=C(O)Cc1ccccc1Nc1c(Cl)cccc1Cl [Diclofenac (sodium salt)],2.16
27,COc1ccc([C@@H]2Sc3ccccc3N(CCN(C)C)C(=O)[C@@H]2OC(C)=O)cc1 [Diltiazem (hydrochloride)],11.2
28,O=C(NC[C@H]1CN(c2ccc(N3CCOCC3=O)cc2)C(=O)O1)c1ccc(Cl)s1 [Rivaroxaban],-2.47

# From the supplement of paper PMC10515830
